Shiga inhibitor: inhibitors of Shiga toxin in Vero cells; 290,000 compounds, 9.2% hits; AID 2315; Vero cells, Shiga toxin protein synthesis inhibition reporter; inhibition, % at 38.7 µM; in the data active means inhibition mostly above about 28%, no sharp cut-off; inactive means mostly below about 43%
AMA1-RON2 inh: AMA1-RON2 (P. falciparum) interaction inhibition | AlphaScreen AMA1-biotinylated RON2 peptide binding | Potency, µM (doses to about 58.2 µM), most hits filed as inhibitors | 360,000 compounds, 0.2% hits | AID 720542; further: nearly all actives have a fitted effect of over 45% in size
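AMA1 (3D7) with his tag at 25 nM final met compounds first, then biotinylated RON2 peptide at 25 nM; detection used donor plus acceptor beads, 10 µg/mL apiece, read by AlphaScreen after 30 min at room temperature.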
SARS PLpro yeast: blocks SARS-CoV papain-like protease in a yeast assay; Potency, µM (doses to about 32.9 µM), hits mostly activators; 330,000 compounds, 0.19% hits; S. cerevisiae expressing SARS-CoV PLpro, growth rescue; calls by dose curve; further: nearly all actives have a fitted effect of over 55% in size
Pf growth 48h: P. falciparum growth inhibition at 48 hours (one generation); P. falciparum luciferase growth in erythrocytes, 48 h; Potency, µM (series often up to 28.7 µM), usual class: inhibitors; 310,000 compounds, 5.9% hits; AID 504832
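In quantitative HTS format, infected erythrocytes bearing luciferase-reporter parasites were treated for a single generation at 37 C. Luminescence after adding detection reagent served as the growth measure.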
Cycloheximide cs: counter-screen hit for Shiga toxin inhibitors, cycloheximide. cell reporter, cycloheximide protein synthesis inhibition counterscreen. max response, %. 300,000 compounds, 12% hits; in the data active means max response mostly above about 13%, no sharp cut-off; inactive means mostly below about 14%; further: read at 38.3 µM for the half of the compounds with a filed dose
Pf growth 96h: inhibits malaria parasite growth, 96 h | P. falciparum luciferase reporter growth, 96 h | Potency, µM (series often up to 28.7 µM), usual class: inhibitors | 320,000 compounds, 6.9% hits | AID 504834
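Cell-based qHTS: luciferase-tagged P. falciparum in erythrocytes (2% hematocrit, 0.05% parasitemia final) incubated with compounds for 96 hours, 37 C, 5% CO2; luciferase detection reagent then added and luminescence measured.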
Each line names hits and unclear results; the compound was inactive in the other large screens. Sampled rows, rich in hits. Any-hit rate of the full collection: about 19%. Unless noted, the call rests on the fitted dose curve; in most records, active means well fitted curve in the direction sought with a large enough effect; inconclusive means small, poorly fitted or top-dose-only effect, or another doubt; inactive means no such curve, though single readings can be large; an effect the other way counts as inactive or inconclusive.

O=C(c1cccc(F)c1)N1CCc2ccccc21	none (no result: Pf growth 96h)
Fc1ccc(/C=C2\CCCC3=C2Nc2ncnn2C3c2ccc(F)cc2)cc1 (stereo unspecified)	Pf growth 48h 13.1µM, Pf growth 96h inconclusive
C/C(=N\OC(=O)c1ccc(F)cc1)c1ccc(F)c(F)c1	none
CC(=O)Nc1ccc(NC(=O)c2cc(-c3cc(C)cc(C)c3O)n[nH]2)cc1	Pf growth 48h 11.7µM, Cycloheximide cs 22.6, Pf growth 96h inconclusive
CCn1c(C)c(C(=O)Nc2ccc(OC)cc2)c2cc(OC)ccc21	Cycloheximide cs 19
Cc1cc(N2CCOCC2)nc2ccc(NC(=O)CCC(=O)N3CCCCC3)cc12	none
COP(=O)(OC)C(Nc1ccccc1)c1ccccc1 (stereo unspecified)	Pf growth 96h 17µM
COc1ccc(N2CCC(CNC(=S)Nc3ccc(C)cc3C)C2)cc1 (stereo unspecified)	AMA1-RON2 inh inconclusive, Pf growth 48h 8.3µM, Pf growth 96h inconclusive
COc1ccc(Cl)cc1N1Cc2ccccc2C1	Pf growth 48h 13.1µM (no result: Pf growth 96h)
Cc1nn(-c2ccccc2)c2nc(N)c(C(N)=O)cc12	none
Cc1ccc(NC(C)C(=O)N/N=C/c2ccc([N+](=O)[O-])s2)cc1 (stereo unspecified)	Pf growth 48h inconclusive, Pf growth 96h 14.7µM
CCCc1c(Cc2cccc(F)c2)ncn1Cc1cccc(-c2ccccc2)c1	none (no result: Shiga inhibitor, SARS PLpro yeast, Pf growth 48h, Cycloheximide cs, Pf growth 96h)
Cc1cc(C)nc(SCC(=O)NN)n1	Pf growth 48h inconclusive
Cc1ccc(O)c(C(=O)c2cnc3c(c2)c(C)nn3C)c1	Pf growth 48h inconclusive, Pf growth 96h 8.3µM
COc1ccccc1-c1ccc(=O)n(CC(=O)NC2CCc3ccccc32)n1 (stereo unspecified)	Pf growth 96h inconclusive
Cc1ccc2oc(-c3cccc(NC(=O)c4ccc(Br)o4)c3C)nc2c1	Shiga inhibitor 70, Cycloheximide cs 66 (no result: Pf growth 48h)
Oc1ccc(-n2nnnc2SCc2ccccc2Br)cc1	Pf growth 48h inconclusive, Pf growth 96h 13µM
O=C(N/N=C/c1ccc([N+](=O)[O-])s1)C(O)c1ccccc1 (stereo unspecified)	Pf growth 48h 4.65µM, Cycloheximide cs 16.2, Pf growth 96h 2.33µM
Cc1c(CN(C)C)c2c(n1C)C(=O)c1ccc(Br)cc1-2	Pf growth 48h inconclusive, Pf growth 96h 11.7µM
CC(C)CN1C(=O)C(=O)N(CC(=O)c2ccc3c(c2)CCCC3)C1=O	none (no result: Shiga inhibitor, Cycloheximide cs)
COc1cc(/C=C2\SC(=Nc3ccccc3)NC2=O)cc(Cl)c1O	Pf growth 96h 6.6µM
C=C1[C@H]2O[C@H]2[C@@H](OC(C)=O)[C@@]2(C)[C@@H](OC(C)=O)C[C@@H](OC(C)=O)[C@@](C)(O)[C@@H]2[C@@H](OC(C)=O)[C@@]2(O)[C@@H](C)C(=O)O[C@H]2[C@H]1Cl	none (no result: Shiga inhibitor, SARS PLpro yeast, Pf growth 48h, Cycloheximide cs, Pf growth 96h)
O=C(Nc1cccnc1)c1sc(Nc2ccccc2)nc1-c1ccccc1	none
O=C(NC1CCCCC1)N1CCCC(c2nc(-c3cccs3)no2)C1 (stereo unspecified)	none
COC(=O)Cc1csc(NC(=O)c2ccc3ncsc3c2)n1	none (no result: Shiga inhibitor, Cycloheximide cs)
Cc1ccc(-c2csc(NC(=O)CCCc3cccs3)n2)cc1	none
CCOC(=O)c1sc(NNC(=O)c2ccc(F)cc2)nc1C	Shiga inhibitor 55.9, Pf growth 48h inconclusive, Cycloheximide cs 21.9, Pf growth 96h inconclusive
O=c1c2ccccc2nc(/C=C/c2c[nH]c3ccccc23)n1CCO	Shiga inhibitor 64.6, Pf growth 48h inconclusive, Cycloheximide cs 37.8
CC12CN3CC(C)(CN(C1)C3c1cccs1)C2=O (stereo unspecified)	Pf growth 96h inconclusive
C#Cc1ccc([C@H]2C=C(C(=O)N3CCN(Cc4ccccc4)CC3)O[C@@H](OCC)[C@@H]2CCCO)cc1	Pf growth 48h inconclusive, Pf growth 96h 10µM
Cc1ccc(-c2cc3nc(-c4ccccc4)cc(N4CCOCC4)n3n2)cc1	Pf growth 48h inconclusive, Cycloheximide cs 23
COc1ccc2cc(C(=O)N3CCc4ccccc43)[nH]c2c1	Shiga inhibitor 100, Cycloheximide cs 34
O=S(=O)(c1ccc(-c2csc(-c3cccnc3)n2)cc1)N1CCCCC1	Pf growth 48h inconclusive (no result: Pf growth 96h)
Cc1cc(C)nc(NC(=O)c2ccc(C)o2)n1	none
Cc1ccc(C(=O)Nc2ncc(C)s2)s1	Cycloheximide cs 17.3
N/C(=N/OC(=O)c1ccccc1Cl)c1nonc1N	Shiga inhibitor 90, Cycloheximide cs 38
c1coc(-c2nnc3sc(C4CCCCC4)nn23)c1	Pf growth 48h inconclusive
CC(=O)Nc1ccc(NC(=O)c2cc(-c3ccc(C)c(C)c3O)n[nH]2)cc1	Pf growth 48h 11.7µM, Cycloheximide cs 29.4, Pf growth 96h 2.33µM
CCCCCCCCCCCCCCCC(=O)OCC(NC(=O)C(Cl)Cl)C(O)c1ccc([N+](=O)[O-])cc1 (stereo unspecified)	none (no result: AMA1-RON2 inh, SARS PLpro yeast, Pf growth 48h, Pf growth 96h)
CCOC(=O)CSc1nc2cc(C(=O)N3CCC(C(N)=O)CC3)ccc2c(=O)n1C1CCCCC1	Pf growth 48h inconclusive
O=C(NCc1ccccn1)C1CCC(=O)N1C1CCCCC1 (stereo unspecified)	Pf growth 96h 1.9µM (no result: Pf growth 48h)
Cc1cc(O)cc2c1C(c1ccc(F)cc1)CC1(CC(C)(C)NC(=S)N1)O2 (stereo unspecified)	Pf growth 48h inconclusive
Cc1ccc(C(=O)Nc2ccc(S(=O)(=O)N3CCOCC3)cc2)cc1	Pf growth 48h inconclusive, Pf growth 96h inconclusive
CC1C(=O)N(Cc2ccc([N+](=O)[O-])cc2)c2ccccc2N1C(=O)C1CC1 (stereo unspecified)	none
CCOc1ccccc1-n1nnnc1SCC(=O)N(C)C1CCS(=O)(=O)C1 (stereo unspecified)	none (no result: Shiga inhibitor, SARS PLpro yeast, Pf growth 48h, Cycloheximide cs, Pf growth 96h)
CCCn1c(SCC(=O)NCCc2ccccc2)nnc1C(C)C	none
Cc1ccc(N/N=C(\C#N)C(=N)N2CCCCCC2)cc1	Shiga inhibitor 94, Cycloheximide cs 37, Pf growth 96h inconclusive
Cc1ccccc1OCC(=O)NC1=NCCS1	Shiga inhibitor 32, Cycloheximide cs 29 (no result: Pf growth 48h)
CC(C)c1ccc(CN2CCC(C(=O)NCc3cccnc3)CC2)cc1	none (no result: Pf growth 48h)
COc1ccc(C(=O)c2c3ccc(C(F)(F)F)cc3[n+]([O-])n2CCCN)cc1	Pf growth 48h 12µM, Pf growth 96h inconclusive (no result: Shiga inhibitor, Cycloheximide cs)
Cc1[nH]n(-c2ccccc2)c(=O)c1N=Nc1ccccc1	AMA1-RON2 inh inconclusive, Cycloheximide cs 23
O=C(c1cccc(C(F)(F)F)c1)N1CCC(O)(CS(=O)(=O)Cc2ccccc2)CC1	none
O=C(CNS(=O)(=O)c1ccccc1)NCC(=O)OCc1ccc(Cl)cc1	none

Assay outcomes from PubChem.
